PubChem BioAssay AID1159580 (chemical genetic matrix, 2015)
Out of some 5,500 compounds screened, about 2,000 (36%) were called active. Not shown: some 18% with an inconclusive outcome. The list shows a part of the results. A number with no mark means an inactive call. Cut-off read from the data, not from the text of the source: active = normalized growth mostly below about 0.91 (no sharp cut-off); inconclusive = no clear call, values can overlap the other calls; inactive = mostly above about 0.92.

Assay: chemical genetic growth profiling, strain panel (AID 1159580);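 note: tested at 20 µM; growth read once vehicle control cultures reached saturation at 30 °C; 1 = growth at the plate median or of vehicle wells; lower values mean less growth of the strain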
Conditions: growth OD
[1] = S. cerevisiae deletion strains, locus YAL013W, strain DEP1, hits give low values
[2] = S. cerevisiae deletion strains, locus YBR229C, strain ROT2, hits give low values
[3] = S. cerevisiae deletion strains, locus YCL061C, strain MRC1, hits give low values
[4] = S. cerevisiae deletion strains, locus YDL101C, strain DUN1, hits give low values
[5] = S. cerevisiae deletion strains, locus YDR150W, strain NUM1, hits give low values
[6] = S. cerevisiae deletion strains, locus YEL061C, strain CIN8, hits give low values
[7] = S. cerevisiae deletion strains, locus YGR078C, strain PAC10, hits give low values
[8] = S. cerevisiae deletion strains, locus YHR030C, strain SLT2, hits give low values
[9] = S. cerevisiae deletion strains, locus YHR087W, strain rtc3, hits give low values
[10] = S. cerevisiae deletion strains, locus YJL187C, strain SWE1, hits give low values
[11] = S. cerevisiae deletion strains, locus YJR043C, strain POL32, hits give low values
[12] = S. cerevisiae deletion strains, locus YJR075W, strain HOC1, hits give low values
[13] = S. cerevisiae deletion strains, locus YLR039C, strain RIC1, hits give low values
[14] = S. cerevisiae deletion strains, locus YLR058C, strain SHM2 (second series), hits give low values
[15] = S. cerevisiae deletion strains, locus YLR085C, strain ARP6, hits give low values
[16] = S. cerevisiae deletion strains, locus YLR262C, strain YPT6, hits give low values
[17] = S. cerevisiae deletion strains, locus YML094W, strain GIM5, hits give low values
[18] = S. cerevisiae deletion strains, locus YMR219W, strain ESC1, hits give low values
[19] = S. cerevisiae deletion strains, locus YMR263W, strain SAP30, hits give low values
[20] = S. cerevisiae deletion strains, locus YNL153C, strain GIM3, hits give low values
[21] = S. cerevisiae deletion strains, locus YNL298W, strain CLA4 (second series), hits give low values
[22] = S. cerevisiae deletion strains, locus YNL322C, strain KRE1, hits give low values
[23] = S. cerevisiae deletion strains, locus YNR030W, strain Alg12, hits give low values
[24] = S. cerevisiae deletion strains, locus YOL006C, strain TOP1, hits give low values
[25] = S. cerevisiae deletion strains, locus YPL055C, strain LGE1, hits give low values
[26] = S. cerevisiae deletion strains, locus YPL241C, strain CIN2, hits give low values
[27] = S. cerevisiae deletion strains, locus YPR135W, strain CTF4, hits give low values
[28] = S. cerevisiae strains, strain wild type, hits give low values

Compound: N#CCCN(CC1CCCO1)C(=S)Nc1cc(C(F)(F)F)cc(C(F)(F)F)c1 (stereo not given)
- normalized growth [1]: 1.01
- normalized growth [2]: 0.965
- normalized growth [3]: 0.994
- normalized growth [4]: 0.991
- normalized growth (S. cerevisiae deletion strains, locus YDL134C, strain PPH21, hits give low values): 0.95
- normalized growth [5]: 0.953
- normalized growth [6]: 0.982
- normalized growth [7]: 0.985
- normalized growth [8]: 0.882
- normalized growth [9]: 0.979
- normalized growth [10]: 1
- normalized growth [11]: 0.938
- normalized growth [12]: 0.918
- normalized growth (S. cerevisiae deletion strains, locus YKL190W, strain CNB1, hits give low values): 1.02
- normalized growth [13]: 0.86
- normalized growth [14]: 1.01
- normalized growth [15]: 0.85
- normalized growth [16]: 0.908
- normalized growth [17]: 0.888
- normalized growth [18]: 0.996
- normalized growth [19]: 0.978
- normalized growth [20]: 1
- normalized growth [21]: 0.985
- normalized growth [22]: 1
- normalized growth [23]: 0.829 (active)
- normalized growth [24]: 0.903
- normalized growth [25]: 0.866
- normalized growth [26]: 0.797 (active)
- normalized growth [27]: 0.827
- normalized growth [28]: 1.02

Compound: O=C(NCc1ccc(Cl)c(Cl)c1)c1cccnc1OCC(F)(F)F
- normalized growth (S. cerevisiae deletion strains, locus YAR019C, strain CDC15, hits give low values): 0.956
- normalized growth (S. cerevisiae deletion strains, locus YBL105C, strain PKC1, hits give low values): 0.951
- normalized growth (S. cerevisiae deletion strains, locus YBR135W, strain CKS1, hits give low values): 0.947
- normalized growth (S. cerevisiae deletion strains, locus YBR136W, strain MEC1, hits give low values): 0.97
- normalized growth (S. cerevisiae deletion strains, locus YBR160W, strain CDC28, hits give low values): 0.961
- normalized growth (S. cerevisiae deletion strains, locus YDL017W, strain CDC7, hits give low values): 0.955
- normalized growth (S. cerevisiae deletion strains, locus YDL028C, strain MPS1, hits give low values): 0.97
- normalized growth [4]: 0.958
- normalized growth (S. cerevisiae deletion strains, locus YDL108W, strain KIN28, hits give low values): 0.947
- normalized growth (S. cerevisiae deletion strains, locus YDL132W, strain cdc53, hits give low values): 0.952
- normalized growth (S. cerevisiae deletion strains, locus YDL214C, strain PRR2, hits give low values): 0.971
- normalized growth (S. cerevisiae deletion strains, locus YDR052C, strain DBF4, hits give low values): 0.971
- normalized growth (S. cerevisiae deletion strains, locus YDR054C, strain cdc34, hits give low values): 0.958
- normalized growth (S. cerevisiae deletion strains, locus YDR226W, strain ADK1, hits give low values): 0.967
- normalized growth (S. cerevisiae deletion strains, locus YDR477W, strain SNF1, hits give low values): 0.974
- normalized growth (S. cerevisiae deletion strains, locus YER123W, strain YCK3, hits give low values): 0.949
- normalized growth (S. cerevisiae deletion strains, locus YER133W, strain GLC7, hits give low values): 0.961
- normalized growth (S. cerevisiae deletion strains, locus YFL009W, strain cdc4, hits give low values): 0.966
- normalized growth (S. cerevisiae deletion strains, locus YFL029C, strain CAK1, hits give low values): 0.955
- normalized growth (S. cerevisiae deletion strains, locus YFR003C, strain YPI1, hits give low values): 0.949
- normalized growth (S. cerevisiae deletion strains, locus YFR019W, strain FAB1, hits give low values): 0.97
- normalized growth (S. cerevisiae deletion strains, locus YFR028C, strain CDC14, hits give low values): 0.947
- normalized growth (S. cerevisiae deletion strains, locus YGR040W, strain KSS1, hits give low values): 0.965
- normalized growth (S. cerevisiae deletion strains, locus YGR052W, strain FMP48, hits give low values): 1.02
- normalized growth (S. cerevisiae deletion strains, locus YGR092W, strain DBF2, hits give low values): 0.932
- normalized growth [8]: 1.04
- normalized growth (S. cerevisiae deletion strains, locus YHR079C, strain IRE1, hits give low values): 1.03
- normalized growth (S. cerevisiae deletion strains, locus YHR082C, strain KSP1, hits give low values): 1.06
- normalized growth (S. cerevisiae deletion strains, locus YHR205W, strain SCH9, hits give low values): 0.95
- normalized growth (S. cerevisiae deletion strains, locus YIL147C, strain SLN1, hits give low values): 0.958
- normalized growth (S. cerevisiae deletion strains, locus YJL095W, strain BCK1, hits give low values): 1.02
- normalized growth (S. cerevisiae deletion strains, locus YJL128C, strain PBS2, hits give low values): 0.9
- normalized growth (S. cerevisiae deletion strains, locus YJL157C, strain FAR1, hits give low values): 0.973
- normalized growth (S. cerevisiae deletion strains, locus YJR016C, strain ILV3, hits give low values): 0.965
- normalized growth (S. cerevisiae deletion strains, locus YJR066W, strain TOR1 (second series), hits give low values): 0.972
- normalized growth (S. cerevisiae deletion strains, locus YJR066W, strain TOR1, hits give low values): 1.07
- normalized growth (S. cerevisiae deletion strains, locus YKL048C, strain ELM1, hits give low values): 0.951
- normalized growth (S. cerevisiae deletion strains, locus YKL067W, strain YNK1, hits give low values): 0.955
- normalized growth (S. cerevisiae deletion strains, locus YKL101W, strain HSL1, hits give low values): 0.968
- normalized growth (S. cerevisiae deletion strains, locus YKL193C, strain SDS22, hits give low values): 0.951
- normalized growth (S. cerevisiae deletion strains, locus YKL203C, strain TOR2, hits give low values): 1.04
- normalized growth (S. cerevisiae deletion strains, locus YLR113W, strain HOG1, hits give low values): 0.891
- normalized growth (S. cerevisiae deletion strains, locus YLR133W, strain CKI1, hits give low values): 0.965
- normalized growth (S. cerevisiae deletion strains, locus YLR403W, strain SFP1, hits give low values): 0.978
- normalized growth (S. cerevisiae deletion strains, locus YML070W, strain DAK1, hits give low values): 0.944
- normalized growth (S. cerevisiae deletion strains, locus YMR001C, strain CDC5, hits give low values): 0.937
- normalized growth (S. cerevisiae deletion strains, locus YMR205C, strain PFK2 (second series), hits give low values): 0.958
- normalized growth (S. cerevisiae deletion strains, locus YMR277W, strain FCP1, hits give low values): 0.947
- normalized growth (S. cerevisiae deletion strains, locus YNL006W, strain LST8, hits give low values): 0.968
- normalized growth (S. cerevisiae deletion strains, locus YNL020C, strain ARK1, hits give low values): 0.968
- normalized growth (S. cerevisiae deletion strains, locus YNL161W, strain CBK1, hits give low values): 0.971
- normalized growth (S. cerevisiae deletion strains, locus YNL183C, strain NPR1, hits give low values): 0.99
- normalized growth (S. cerevisiae deletion strains, locus YNL207W, strain RIO2, hits give low values): 0.968
- normalized growth (S. cerevisiae deletion strains, locus YNL222W, strain SSU72, hits give low values): 0.953
- normalized growth (S. cerevisiae deletion strains, locus YNL307C, strain MCK1 (second series), hits give low values): 0.957
- normalized growth (S. cerevisiae deletion strains, locus YOL078W, strain AVO1, hits give low values): 0.963
- normalized growth (S. cerevisiae deletion strains, locus YOL136C, strain PFK27, hits give low values): 0.968
- normalized growth (S. cerevisiae deletion strains, locus YOR061W, strain CKA2, hits give low values): 0.945
- normalized growth (S. cerevisiae deletion strains, locus YOR119C, strain RIO1, hits give low values): 1.01
- normalized growth (S. cerevisiae deletion strains, locus YOR231W, strain MKK1, hits give low values): 1.03
- normalized growth (S. cerevisiae deletion strains, locus YOR329C, strain SCD5, hits give low values): 0.969
- normalized growth (S. cerevisiae deletion strains, locus YPL031C, strain PHO85, hits give low values): 0.97
- normalized growth (S. cerevisiae deletion strains, locus YPL153C, strain RAD53, hits give low values): 0.968
- normalized growth (S. cerevisiae deletion strains, locus YPL204W, strain HRR25, hits give low values): 0.971
- normalized growth (S. cerevisiae deletion strains, locus YPL209C, strain IPL1, hits give low values): 0.968
- normalized growth (S. cerevisiae deletion strains, locus YPL256C, strain CLN2, hits give low values): 0.995
- normalized growth (S. cerevisiae deletion strains, locus YPR025C, strain CCL1, hits give low values): 0.964
- normalized growth (S. cerevisiae deletion strains, locus YPR106W, strain ISR1, hits give low values): 0.961
- normalized growth (S. cerevisiae deletion strains, locus YPR111W, strain DBF20, hits give low values): 0.958
- normalized growth (S. cerevisiae deletion strains, strain NNK1, hits give low values): 0.959
- normalized growth (S. cerevisiae deletion strains, strain TSCII, hits give low values): 0.958

Compound: CN(C)C=Nc1ncccc1OCc1ccc(Cl)c(Cl)c1
- normalized growth [1]: 0.973
- normalized growth [2]: 0.989
- normalized growth [3]: 0.945
- normalized growth [4]: 0.951
- normalized growth [5]: 0.851
- normalized growth [6]: 0.951
- normalized growth [7]: 0.964
- normalized growth (S. cerevisiae deletion strains, locus YGR229C, strain SMI1, hits give low values): 0.967
- normalized growth [8]: 0.47 (active)
- normalized growth [9]: 1.04
- normalized growth [10]: 0.959
- normalized growth [11]: 0.951
- normalized growth [12]: 1
- normalized growth [13]: 1.05
- normalized growth [14]: 1
- normalized growth [15]: 0.722 (active)
- normalized growth [16]: 1.05
- normalized growth [17]: 0.923
- normalized growth [18]: 0.987
- normalized growth [19]: 0.963
- normalized growth [20]: 0.94
- normalized growth [21]: 0.788 (active)
- normalized growth [22]: 0.978
- normalized growth [23]: 0.926
- normalized growth [24]: 0.563 (active)
- normalized growth [25]: 0.995
- normalized growth [26]: 0.888
- normalized growth [27]: 0.756
- normalized growth [28]: 0.878 (active)
